# Bioassay records: PubChem BioAssay, National Center for Advancing Translational Sciences (NCATS)
# NPC1 prom act = NPC1 promoter activation. hit rate 2.4% among 320,000. Potency, µM (series often up to 9.22 µM), without a hit: at the top dose activation, hits mostly activators. AID 485313. Huh7 NPC1 promoter luciferase reporter, 24 h; note: % of control where 0% means no effect; nearly all actives have a fitted effect of over 60% in size
#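 NPC1 promoter–luciferase Huh7 cells; 24 h compound; luminescence.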
# p53 reactivator = mutant p53 re-activation in reporter cells; H1299 p53-A138V BP100-luciferase reporter, luminescence, 24 h; Potency, µM (highest dose often 92.2 µM), for inactives: at the top dose activity change, positive = activation, actives largely listed as activators; hit rate 0.063% among 320,000; AID 504706; note: % of control where 0% means no effect; nearly all actives have a fitted effect of over 45% in size
#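 p53-null H1299 cells stably carrying temperature-sensitive p53-A138V and a BP100-luciferase reporter were pinned with compounds (4-point, 1:5 series) and held 24 hrs at 37 deg C. Luminescence was read 10 min after detection reagent.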
# SMN2 splice enh = increases expression of the SMN2 splice variant. HEK293 SMN2-luciferase splicing reporter, luminescence, 30-36 h. Potency, µM (series often up to 46.1 µM), without a hit: at the highest dose activity change, positive = activation, most hits filed as activators. hit rate 2.8% among 210,000. AID 1458; note: % of control where 0% means no effect; nearly all actives have a fitted effect of over 55% in size
#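 HEK293 cells carry an SMN2 minigene-luciferase reporter in which exon 7 inclusion puts luciferase in frame. Cells were seeded at 2000 cells/well, attached for 10-12 hours, then exposed to compounds for 30-36 hours at 37C before ONE-Glo luminescence.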
# FLuc counter = inhibits or activates purified firefly luciferase, miR-21 counter-screen; purified FLuc, Km substrates, luminescence inhibition; Potency, µM (series often up to 57.5 µM), without a hit: at the highest dose activity change, negative = inhibition, hits mostly inhibitors; hit rate 6.9% among 360,000;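 note: plate controls were vehicle for no effect and reference inhibitor for full effect; nearly all actives have a fitted effect of over 55% in size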
# Target sequence (P08659 whole entry, looked up): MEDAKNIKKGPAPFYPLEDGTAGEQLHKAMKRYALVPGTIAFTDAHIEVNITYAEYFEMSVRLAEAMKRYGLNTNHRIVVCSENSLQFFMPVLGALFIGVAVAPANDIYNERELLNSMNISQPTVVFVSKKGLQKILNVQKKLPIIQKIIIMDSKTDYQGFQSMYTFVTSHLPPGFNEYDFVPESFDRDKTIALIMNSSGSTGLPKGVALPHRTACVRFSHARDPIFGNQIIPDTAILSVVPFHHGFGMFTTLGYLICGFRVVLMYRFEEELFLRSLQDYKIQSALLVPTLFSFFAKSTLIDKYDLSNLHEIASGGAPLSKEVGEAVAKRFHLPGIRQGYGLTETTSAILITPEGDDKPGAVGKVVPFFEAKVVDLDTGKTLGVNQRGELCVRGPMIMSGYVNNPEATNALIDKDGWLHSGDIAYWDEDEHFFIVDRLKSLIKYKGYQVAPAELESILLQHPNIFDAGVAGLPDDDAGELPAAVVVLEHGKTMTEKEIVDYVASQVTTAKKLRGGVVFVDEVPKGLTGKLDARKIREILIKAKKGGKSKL
#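 Purified P. pyralis luciferase (10nM final) with 10uM D-luciferin and 10uM ATP (Km levels) in 50mM Tris acetate pH 7.5, 10mM Mg acetate, 0.01% Tween-20, 0.05% BSA; qHTS 6-point titration, ~60 µM downward; luminescence read.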
# ELG1 genotoxic = inducers of genotoxicity in HEK293T ELG1-luciferase cells; HEK293T ELG1-luciferase reporter, luminescence, 16 h; hit rate 1.3% among 330,000; Potency, µM (top dose mostly 46 µM), inactives show top-dose activity change, positive = activation, hits mostly activators; note: % of control where 0% means no effect; nearly all actives have a fitted effect of over 60% in size
#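 DMSO vehicle served as control against compound-treated ELG1-luciferase HEK293T cells; exposure lasted 16 hr at 37 °C and 5% CO2, followed by ONE-Glo luminescence detection after 30 min.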
# Rab9 promoter act = activators of Rab9 promoter; hit rate 2.8% among 320,000; Potency, µM (top dose mostly 9.22 µM), inactives show at the highest dose activation, negative = inhibition, actives largely listed as activators; Huh7 Rab9 promoter-luciferase reporter, luminescence, 24 h; AID 485297; note: % of control where 0% means no effect; nearly all actives have a fitted effect of over 60% in size
#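 Steps: seed 1500 Huh7 Rab9-luc cells per well, rest 2 h at 37 °C; add compound in DMSO; incubate 24 h; add luciferase reagent, 10 min ambient; read luminescence.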
# Starred values were filed as active, the others as inactive; ? = inconclusive; · = not tested or not shown; [ ] = remark or other dose. A selection: hits, their analogues and other compounds. The true share with any hit is near 7.3%. Calls come from the whole dose curve; as a rule, active = well fitted curve in the direction sought with a large enough effect; inconclusive = small, poorly fitted or top-dose-only effect, or another doubt; inactive = no such curve, though single readings can be large; an effect the other way counts as inactive or inconclusive. Potency is the fitted concentration of half-maximal effect.
SMILES,NPC1 prom act,p53 reactivator,SMN2 splice enh,FLuc counter,ELG1 genotoxic,Rab9 promoter act
CC(C)(C)c1ccc(-c2nc(C#N)c(NCc3cccnc3)o2)cc1,10%,10%,-18%,11µM*,?,?
Cc1ccc(/C=C/c2nc3ccccc3c(=O)[nH]2)cc1,0.5µM*,17%,·,0.15µM*,?,0.35µM*
COCC(C)n1c(C)cc(C(=O)COC(=O)c2ccc3ncsc3c2)c1C (centres undefined),1%,19%,-17%,17µM*,?,15%
CCC(NC(=O)c1cc(COc2ccc(F)cc2Cl)on1)c1ccncc1 (centres undefined),-1%,·,·,21µM*,0%,-4%
O=C(Cn1c(-c2cccs2)cc2ccccc21)N1CCN(c2ccc(F)cc2)CC1,·,·,·,4%,·,·
CC(C)(C)C1=CC(=O)C(=O)C(C(C)(C)C)=C1,-16%,-25%,-110%,7.6µM*,-5%,-17%
COC(=O)C1(C(=O)OC)CC2=C[C@H](CC2=O)Cc2ccccc2[C@@H]1C[N+](=O)[O-],·,·,8%,·,·,·
COCCn1c(=O)c(-c2cc(F)cc(F)c2)nc2cnc(Oc3cccc(Cl)c3)nc21,·,·,-14%,·,·,·
COC(=O)c1ccccc1NC(=O)c1cn2c3c(ccc(Cl)c3c1=O)OC(C)C2 (centres undefined),·,·,·,-7%,·,·
COc1ccc(-c2cccc(NS(=O)(=O)c3cc([N+](=O)[O-])ccc3Cl)c2)nn1,0%,13%,·,-15%,0%,2%
Cc1cc(C(=O)COC(=O)c2ccc([N+](=O)[O-])o2)c(C)n1CC1CCCO1 (centres undefined),-1%,4%,-3%,11µM*,0%,2%
O=C(NCC(O)CO)c1ccc2[nH]c3ccccc3c2c1 (centres undefined),-4%,-5%,8%,?,0%,0%
CN(C)c1ccccc1C(=O)c1ccccc1N(C)C,-12%,?,5µM*,19µM*,21µM*,-11%
O=C1N=NC2=C1c1c3ccccc3c(O)n1CC2,-5%,2%,·,3%,-2%,-10%
Cc1ccc(Cl)cc1Nc1nn2c(=O)c3ccc(C(=O)NC(C)c4ccccc4)cc3nc2s1 (centres undefined),·,·,·,-4%,·,·
CCCOc1ccc(-c2cn3ccccc3n2)cc1[N+](=O)[O-],3.2µM*,?,1.6µM*,1.7µM*,?,2.2µM*
COc1cccc(-c2nn(-c3ccc(C)cc3)cc2C(=O)NCC2CCCO2)c1 (centres undefined),-1%,0%,·,9.5µM*,-5%,13%
Cc1cc(/C=N/NC(=O)c2ccc(O)cc2)c(C)n1CC(C)C,23%,-1%,·,6µM*,?,?
CC1(C)Cc2nc3sc4c(SCC(=O)O)ncnc4c3cc2CO1,?,-8%,·,0.38µM*,5%,?
NC(=O)C1CCCN(C(=O)CCc2nnc(C3(c4ccc(Cl)cc4)CCC3)o2)C1 (centres undefined),-2%,19%,·,4%,-5%,4%
Cc1cc(C(=O)Cn2cnc3ccccc3c2=O)c(C)n1C1CC1,?,10%,·,-15%,5.2µM*,?
COC(=O)c1c(-n2c(C)cc(C=O)c2C)sc2c1CCCC2,-4%,0%,-21%,12µM*,1%,2%
Cc1ccc(OCc2cc(C(=O)NC(C)Cc3cnccn3)no2)cc1C (centres undefined),-5%,-7%,·,-21%,0%,4%
Cc1ccc(-n2c(C)cc(C=C(C#N)C#N)c2C)cc1,3%,7%,-16%,19µM*,0%,1%
Cc1ccnc(NC(=O)CNC(=O)c2ccco2)c1,2%,6%,·,-4%,9%,2%
SMILES,NPC1 prom act,p53 reactivator,SMN2 splice enh,FLuc counter,ELG1 genotoxic,Rab9 promoter act
CCCCC(=O)N1CCN(c2nc3c(C)c(C)ccc3s2)CC1,·,·,·,3%,·,·
CN(C)c1ccc(/C=C(\C#N)c2nc(-c3ccc(Cl)c(Cl)c3)cs2)cc1,·,·,7%,4%,·,·
CN(C)c1ccc(/C=C/C(=O)c2cccc(Br)c2)cc1,23%,25%,-1%,3µM*,2%,26%
COc1ccc(-c2nn(-c3ccccc3)cc2C(=O)Nc2cccc(C(=O)O)c2)cc1[N+](=O)[O-],2%,-12%,·,?,9%,13%
CN(C(=O)COC(=O)CNC(=O)c1ccc2ccccc2c1)c1c(N)n(Cc2ccccc2)c(=O)[nH]c1=O,1%,5%,·,?,6%,7%
O=C(COC(=O)Cn1cnc2ccccc21)Nc1ccc2c(c1)C(=O)c1ccccc1C2=O,?,?,-12%,?,12µM*,?
O=C(NCc1nc2ccccc2[nH]1)c1ccc([N+](=O)[O-])cc1,-3%,1%,-5%,3%,-11%,2%
Cn1c(=O)c(C(=O)c2ccccc2)nc2ccccc21,-2%,3%,-1%,0%,-1%,13%
CC(C)Cn1c(=O)c2sccc2n2c(CCCC(=O)NCC(C)c3ccccc3)nnc12 (centres undefined),·,·,·,5%,·,·
Cc1cc(=O)[nH]c2nnc(-c3ccc(Br)cc3)n12,2.8µM*,7%,·,0.95µM*,?,?
CCOc1ccc2nc(NC(=O)CCn3cccc3)sc2c1,15%,14%,12%,?,1%,20%
c1ccc(-c2onc3cc4c(cc23)OCCO4)cc1,?,?,35µM*,-10%[2.3 µM],?,3.2µM*
N#Cc1ccc(CN2CCCC3(CCN(C(=O)c4csnn4)CC3)C2)cc1,·,·,-12%,·,·,·
O=C(CSc1ccccn1)Nc1ccc2c(c1)oc1ccccc12,24%,11%,18µM*,13µM*,15%,29%
COCCCNC(=S)NNC(=O)c1cc(C2CC2)nc2ccccc12,-1%,-8%,·,12µM*,2%,-4%
CCc1nnc(NS(=O)(=O)c2ccc(NS(=O)(=O)c3ccc(NC(C)=O)cc3)cc2)s1,-4%,-4%,-8%,1%,-2%,-2%
COc1ccc(-c2nn(-c3ccccc3)cc2CNCc2cccnc2)c(F)c1,0%,-3%,·,?,-2%,0%
CCOC(=O)C(C(C)=O)c1c(Br)c(O)c(O)c2c(C(=O)c3ccc(C)cc3)coc12 (centres undefined),-25%,25µM*,-4%,19µM*,7%,-14%
O=C(Nc1ccc(N2CCCC2)cc1)c1ccccc1F,0.5µM*,?,2.8µM*,2.1µM*,?,0.5µM*
Fc1cccc(NCc2cn3ccccc3n2)c1,1.8µM*,·,2.5µM*,9.5µM*,2.3µM*,0.79µM*
